Compound activity from PubChem BioAssay.
Most compounds without a hit are left out; they make up all but 3.4% or so of the library.
ADAM17 inh = inhibitors of human ADAM17 | P78536 | recombinant ADAM17, EDANS/DABCYL FRET peptide cleavage | inhibition, % at 6.95 µM | 370,000 tested, 0.83% active | AID 720648;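 active = inhibition above the mean of compounds lying between control limits plus 3 SD, set per campaign, cut at about 8.5% in these data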;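 also: 0% = DMSO-only wells as the low control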
proKLK7 act = activates the human kallikrein-7 zymogen; purified proKLK7, EDANS-DABCYL substrate fluorescence; 100% is mature enzyme control, 0% vehicle; activation, % at 7 µM; P49862; 370,000 tested, 0.9% active;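 active = activation above the mean of all tested compounds plus 3 SD, computed per campaign excluding outliers beyond control limits, cut at about 13% in these data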
HGIII-sPLA2 inh = Blocks human group III sPLA2 activity | QFRET BODIPY PC-A2 liposome hydrolysis, fluorescence | inhibition, % at 12.2 µM | 370,000 tested, 0.56% active | AID 743126;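 active = inhibition above mean plus 3 SD of compounds lying within the high and low control bounds, cut at about 19% in these data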;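 also: 0% = median of test compound wells and 100% = no enzyme DMSO wells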
Target sequence (Q9NZ20 whole entry, looked up): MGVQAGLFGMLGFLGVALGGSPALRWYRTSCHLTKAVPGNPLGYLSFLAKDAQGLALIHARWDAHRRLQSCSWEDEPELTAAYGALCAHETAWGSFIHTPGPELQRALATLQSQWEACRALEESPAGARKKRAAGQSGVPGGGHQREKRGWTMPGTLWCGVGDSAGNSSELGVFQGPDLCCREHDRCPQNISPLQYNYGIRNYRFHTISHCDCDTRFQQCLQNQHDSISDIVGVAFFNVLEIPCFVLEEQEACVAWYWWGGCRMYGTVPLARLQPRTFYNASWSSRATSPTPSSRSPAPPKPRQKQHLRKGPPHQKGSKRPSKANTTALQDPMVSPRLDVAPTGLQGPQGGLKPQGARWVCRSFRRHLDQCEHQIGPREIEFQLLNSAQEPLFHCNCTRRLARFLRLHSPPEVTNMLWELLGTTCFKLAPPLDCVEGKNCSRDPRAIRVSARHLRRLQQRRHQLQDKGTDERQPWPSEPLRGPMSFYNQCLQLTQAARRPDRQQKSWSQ
NRP1-CendR mod = NRP-1/CendR interaction modulation; AID 602438; 360,000 tested, 0.85% active; FAM-RPARPAR peptide binding to NRP-1, fluorescence polarization; inhibition, % at 25 µM; O14786;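 active = inhibition or corrected inhibition above about 18%, plus a signal ratio from 0.5 to 1.5, limit read from the data, passing the limit was not always enough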
ADAM10 inh = inhibitors of human ADAM10. inhibition, % at 7 µM. recombinant ADAM10, EDANS/DABCYL FRET peptide cleavage, 3 h. 370,000 tested, 0.62% active. O14672;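 active = inhibition above a per-campaign cutoff equal to the mean of compounds falling between control-based bounds plus 3 SD, cut at about 20% in these data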;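 also: 0% = DMSO wells while the 100% control is not disclosed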
Active calls of the source: *; / = no result given.

SMILES	ADAM17 inh	proKLK7 act	HGIII-sPLA2 inh	NRP1-CendR mod	ADAM10 inh
Cc1cccc(NC(=S)N/N=C2/CCCCc3ccccc32)c1	1	0	16	-6	-1
COC(=O)Cc1ccc(NC(=S)NCCCO)cc1	-1	0	-4	40*	-3
CCCCCCCCCOC(=O)C(CC(=O)O)N1CCOCC1 (stereo unspecified)	-3	-1	3	32*	7
O=C(N[C@@H]1CCC(=O)N(CC[C@H](Sc2ccc(Br)cc2)c2ccccc2)CC1)OCc1ccccc1	1	0	-13	20*	11
O=C(C[C@H]1C/C=C\C[C@H](Cc2ccc(F)cc2)C(=O)O[C@@H](c2ccccc2)CNC1=O)NCCO	-2	0	2	22*	0
CCC[C@H]1[C@@H](NC(=O)c2ccc(Cl)c(C(F)(F)F)c2)CC[C@@]23CCCN2C(=O)CCC[C@@H]13	0	/	-7	/	1
CCn1c(NC(=O)C2CCCCC2)nc2ccccc21	-3	-1	2	-20	5
Cc1noc(C)c1S(=O)(=O)Nc1ccc(C(C)C)cc1	-1	-1	-6	18*	-6
Cc1ccc(CN2C(C(=O)NC3CCCC3)CSCCS2(=O)=O)cc1 (stereo unspecified)	0	0	6	/	-1
Oc1ccc(-c2n[nH]c(=S)n2Cc2ccco2)cc1	-3	0	5	7	-6
CC(=NNC(=O)CSc1nnc(-c2ccccc2)n1-c1ccccc1)c1cccc([N+](=O)[O-])c1	2	1	-10	/	4
O=C(NN1CCOCC1)c1cc(-c2ccncc2)nc2ccccc12	-2	0	1	5	5
CCOc1ccc(N2C(=O)Nc3ccc(Br)cc3C2(O)C(=O)NCCN(C)C)cc1 (stereo unspecified)	-1	0	-2	0	6
CCOC(=O)Cc1csc(NC(=O)Nc2cccc(Cl)c2)n1	4	0	-30	6	8
Nc1[nH]c(C(=O)c2ccccc2)c(-c2cccc3ccccc23)c1C(=O)NC1CCCCC1	1	0	5	/	-7
O=C1N=C(N2C=CC(=C3C=CNC=C3)C=C2)/C(=C/N=NC(=O)c2ccccc2O)S1	-12	-2	-1	41*	-32
Cc1ccc(Cn2c(=N)n(CC(O)COc3ccccc3)c3ccccc32)cc1 (stereo unspecified)	2	0	0	24*	-5
Cc1ccc2c(c1)C1CS(=O)(=O)N(CC(C)C)C(=O)N1C2 (stereo unspecified)	-1	0	9	/	4
OC(c1ccccc1)(c1ccccc1)C1CCN(CCCOc2ccc(-c3ccc(F)cc3F)cc2)CC1	1	1	0	/	3
CN1CCN(C(=O)c2ccc(COc3ccc(C(C)(C)C)cc3)o2)CC1	0	0	-9	23*	0
CCOC(=O)c1ccc(NC(=O)CN2CCc3ccccc3C2)cc1	1	0	-14	38*	2
COC(=O)[C@]12CCCCC=C1N(Cc1ccc(OC)cc1)C(=O)[C@@H]2CC(=O)N1CCSCC1	-6	0	8	/	-6
CCCc1nnc(NC(=O)CCCN2C(=O)c3ccccc3C2=O)s1	0	0	2	29*	5
COc1ccc(/C=C/C(=O)NC2=NCCS2)c(OC)c1	-39	/	3	/	-150
Cc1cccc(NC(=O)c2cccc3c2-c2ccccc2C3=O)c1C	1	0	1	/	-4
SMILES	ADAM17 inh	proKLK7 act	HGIII-sPLA2 inh	NRP1-CendR mod	ADAM10 inh
O=C(Nc1cc(Cl)ccc1-n1cncn1)c1ccc(F)c(S(=O)(=O)N2CCOCC2)c1	-5	0	0	4	-2
COC(=O)C12C=C3CC(C4CC4)=C3C(=O)N1Cc1[nH]c3ccccc3c1C2 (stereo unspecified)	-18	-1	-10	/	-67
CC(C)Sc1cc(N2CCCC2)nc(-c2ccccc2)n1	-7	0	7	1	1
Cc1cccc(NC(=O)Nc2ccccn2)c1C	3	0	-1	-1	0
Cc1cc2c(=O)[nH]cnc2s1	0	0	15	43*	-5
CC12CCC(=O)C=C1CCC1C2CCC2(C)C(c3csc(N)n3)CCC12 (stereo unspecified)	1	0	-9	0	24*
Cc1c(C(=O)Nc2ccc(S(=O)(=O)NCC3CCCO3)cc2)cccc1[N+](=O)[O-] (stereo unspecified)	-3	0	-10	38*	-6
CC(C)N(C(=O)[C@H]1C[C@H](CC(=O)NCc2ccco2)C(=O)N2CCc3c([nH]c4cc(-c5ccco5)ccc34)[C@]12C)C(C)C	-75	35*	-13	-5	-223
COc1ccc(/C=C2\SC(N)=NC2=O)cc1Br	-5	0	0	-42	-2
CC(=O)CC[C@@H]1CC[C@]2(CCCN(C(=O)C3CCCC3)C2)O1	-3	0	6	/	-5
COc1ccc(N2CCN(Cc3nnnn3C3CCCCC3)CC2)cc1	-1	0	0	23*	-4
O=C(CSc1nnc(CN2CCOCC2)n1-c1ccc(Cl)cc1)Nc1cc(Cl)ccc1O	0	0	-57	21*	7
Cc1ccc(SCC(=O)OC(C)C(=O)Nc2ccc(S(N)(=O)=O)cc2)cc1C (stereo unspecified)	1	0	-20	44*	-1
CC(C(=O)NCc1ccco1)n1ccc2cc(S(=O)(=O)N3CCCC3)ccc21 (stereo unspecified)	5	-1	-5	0	0
C=CCN1C[C@@H](COCc2ccccc2)Oc2cccc(F)c2S1(=O)=O	-7	1	2	/	0
CCCCc1n[nH]c(=S)n1Cc1ccc(C)cc1	0	0	17	27*	-1
COc1nc(OC)nc(N2CCC(C(=O)NCc3ccccc3OC)CC2)n1	8	0	11	/	4
CC(=O)c1cccc(OCc2cc(C(=O)NC3CCN(Cc4ccccc4)CC3)no2)c1	-2	0	0	28*	-5
CCCCCOC(=O)CC(C(=O)OCCCCC)N1CCCCC1 (stereo unspecified)	0	0	6	-2	0
O=C1CSc2ccc(C(=O)N3CCCC(C(=O)N4CCOCC4)C3)cc2N1 (stereo unspecified)	-2	-1	6	/	-8
C/C(Cl)=C/CSc1nn2c(=O)c3ccccc3nc2s1	-4	0	4	26*	1
COc1ccc(C(=O)Nc2ccc(Cl)cc2C(=O)N2CCCC(C)C2)cc1 (stereo unspecified)	3	0	10	24*	3
COC(=O)c1ccc(C(C(=O)NCc2ccccc2)N(Cc2cccs2)C(=O)c2cnccn2)cc1 (stereo unspecified)	-2	0	-4	-7	7
CCN1CCN(C(=O)c2cnn3c(C(F)F)cc(-c4ccc(C)cc4)nc23)CC1	-36	13*	1	0	-129
CC(C)C(=O)N1CCC2(CC1)Oc1ccc(F)cc1C(=O)C21CC(c2ccc(Cl)cc2)=NO1 (stereo unspecified)	4	1	-13	25*	8
O=C(NCCc1ccccc1)OCc1cn(Cc2ccc(C(F)(F)F)cc2)nn1	0	1	-2	/	1
